Laboratory results reported in ChEMBL document CHEMBL3433997, “St. Jude Leishmania screening dataset” (2016).

Key:
Format in all cases: functional
[1] = molecular target: Solute carrier family 2, facilitated glucose transporter member 1 (Homo sapiens) (UniProt P11166); experiment: ST_JUDE_LEISH: Cytotoxicity at 2uM final concentration against transgenic Leishmania Mexicana promastigotes LmGLUT1 that are glucose transport deficient and complemented with the human glucose transporter GLUT1. Activity is measured by DNA content using SYBR green in vitro
Solute carrier family 2, facilitated glucose transporter member 1 (Homo sapiens), sequence (P11166 whole entry): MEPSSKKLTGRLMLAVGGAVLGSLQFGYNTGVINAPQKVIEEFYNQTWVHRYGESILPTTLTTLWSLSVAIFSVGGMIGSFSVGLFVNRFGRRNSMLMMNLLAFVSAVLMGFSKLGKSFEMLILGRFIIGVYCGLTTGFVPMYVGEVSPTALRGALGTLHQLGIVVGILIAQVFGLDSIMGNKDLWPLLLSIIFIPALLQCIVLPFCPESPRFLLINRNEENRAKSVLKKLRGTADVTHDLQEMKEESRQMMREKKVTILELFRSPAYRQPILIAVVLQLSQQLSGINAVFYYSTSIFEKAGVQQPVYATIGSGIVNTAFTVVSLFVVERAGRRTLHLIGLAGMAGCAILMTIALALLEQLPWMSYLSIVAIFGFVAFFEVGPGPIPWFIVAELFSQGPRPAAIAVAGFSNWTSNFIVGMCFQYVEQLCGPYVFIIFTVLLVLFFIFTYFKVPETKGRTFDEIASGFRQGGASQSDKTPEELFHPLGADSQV

[2] = molecular target: Hexose transporter 1 (Plasmodium falciparum) (UniProt O97467); experiment: ST_JUDE_LEISH: Cytotoxicity at 2uM final concentration against transgenic Leishmania Mexicana promastigotes LmPfHT that are glucose transport deficient and complemented with the Plasmodium falciparum hexose transporter. Activity is measured by DNA content using SYBR green in vitro
[3] = molecular target: Glucose transporter (Leishmania mexicana) (UniProt O61059); experiment: ST_JUDE_LEISH: Cytotoxicity at 2uM final concentration against transgenic Leishmania Mexicana promastigotes LmGT2 that are glucose transport deficient and complemented with the L. Mexicana glucose transporter 2. Activity is measured by DNA content using SYBR green in vitro

Compound | inhibition [1] | inhibition [2] | inhibition [3]
CN(C)CCOc1cc(NC(=O)Nc2ccc(-c3ccccc3)cc2Cl)ccc1I | 1.19% | 0.57% | -2.09%
CC(Cc1ccc(NC(=O)c2ccc(NCCc3ccccc3)cc2)cc1)NCCc1cccc(Cl)c1 (centres undefined) | -0.04% | -0.81% | -1.31%
CS(=O)(=O)N1CC2(CCN(CCC(NC(=O)/C=C/c3ccccc3)c3ccc(Cl)c(Cl)c3)CC2)c2ccccc21 (centres undefined) | 2.11% | 0.3% | 1.25%
CCOc1ccccc1CNc1nccc(NCc2ccc(Cl)cc2Cl)n1 | 31.3% | 21.2% | 9.92%
Cc1cc(NC(=O)NCCN2CCC(NS(=O)(=O)c3cccc(Br)c3)C2)c2ccccc2n1 (centres undefined) | 1.93% | 0.98% | 0.42%
CCc1cn2c3c(cc(C(=O)N[C@@H](Cc4ccccc4)[C@H](O)CNC4CCCCC4)cc13)N(CC)S(=O)(=O)CC2 | -0.63% | 0.33% | -3.68%
Clc1ccc2c(NCCc3ccccn3)ccnc2c1 | 6.58% | 6.15% | 6.87%
Cc1nc(N)nc(N)c1C#CC1CCCC1 | 5.81% | 6.82% | 2.76%
O=C(N[C@H]1CCN(Cc2ccc(OC3CCN(Cc4ccccc4)CC3)c(Cl)c2)C1)c1ccc(Cl)c(Cl)c1 | 0.44% | 2.06% | 1.75%
Cc1cccc2nc(-c3cccc(-c4ccc(NC(=O)Cc5ccc[n+]([O-])c5)cc4)c3)[nH]c12 | 0.18% | 1.16% | 0.56%
CCN1CCN(c2cc(C)c3cc(NC(=O)c4cncc(Br)c4)ccc3n2)CC1 | -0.07% | -1.3% | -2.43%
O=C(NCCCNc1nc2ccccc2[nH]1)c1cccc(OC(F)(F)F)c1 | 2.27% | -0.62% | 1.46%
CCn1c2ccccc2c2cc(Cc3cnc(N)nc3N)ccc21 | 9.49% | 8.51% | 3.47%
Clc1ccc(CNc2nc(NCCc3c[nH]cn3)nc(N3CCCC4CCCCC43)n2)cc1 (centres undefined) | 3.99% | 4.86% | 3.89%
N#Cc1ccc(N2CCN(Cc3ccc(-c4ccc(-c5nc6ccccc6[nH]5)s4)cc3)CC2)nc1 | 6.79% | 6.18% | 2.59%
O=C(N[C@@H](CC1CCCCC1)C(=O)NCc1cccc2ccccc12)c1ccc(O)c(-c2ccc(Cl)c(Cl)c2)c1 | 2.54% | 2.25% | 2.22%
OC(CN1CCN(C2CCCCC2)CC1)Cn1c2ccccc2c2cc(Br)ccc21 (centres undefined) | 1.23% | 0.82% | 0.47%

Compound | inhibition [1] | inhibition [2] | inhibition [3]
CCC(C)C#Cc1c(C)nc(N)nc1N (centres undefined) | 0.18% | 0.61% | 0.17%
Oc1ccc(Cc2cc(Oc3c(I)cc(CCc4ncc[nH]4)cc3I)ccc2O)cc1 | 0.12% | 1.92% | 1.23%
Cn1cncc1C(=O)Nc1cccc(-c2cccc(-c3nc4cc(C(F)(F)F)ccc4[nH]3)c2)c1 | -1.02% | 2.87% | -0.89%
Nc1ncc(-c2ccsc2)c2ccc(-c3cc(NCc4ccccc4)ncn3)cc12 | 10.1% | 8.31% | 7.39%
CCNc1cc(C(=O)N[C@@H](Cc2ccccc2)[C@H](O)CNC(CC)c2cccc(Cl)c2)cc(N2CCCC2=O)c1 (some centres undefined) | 3.51% | -0.75% | 3.68%
Cc1cc(=NN=Cc2ccc(Cl)cc2)c2cc(F)ccc2[nH]1 | -0.08% | 0.68% | -0.34%
Cc1nc2nc(N)nc(N)c2c(C)c1Cc1cccc(F)c1 | 2.65% | 1.14% | 0.65%
Cc1cccc(Cn2c(C(N)=O)nn(-c3ccc([N+](=O)[O-])cc3C#N)c2=S)c1 | 11.5% | 11.7% | 11.7%
COc1ccc(-c2cccc(NC(=O)c3cccc(Cl)c3)c2)cc1CN1CCCN(C)CC1 | 11.4% | 12% | 11.7%
Cc1c(CNCCCNc2cc(=O)c3ccccc3[nH]2)sc(-c2ccco2)c1Br | 14.4% | 13.6% | 13.9%
CCS(=O)(=O)c1ccc(OC)c(Nc2nccc(-c3c(-c4cccc(NC(=O)c5c(F)cccc5F)c4)nn4ncccc34)n2)c1 | 6.13% | 3.41% | 2.02%
CSc1cccc(Nc2nc3ccc(S(=O)(=O)NC(C)C(C)C)cc3n2[C@H](C)C(C)(C)C)c1 (some centres undefined) | 6.73% | 6.18% | 6.54%
Cc1nnsc1C(=O)Nc1ccc(-c2ccc(-c3nc4cccc(C)c4[nH]3)s2)cc1 | 5.61% | 2.76% | 2.44%
CCc1c(C)nc(-n2nc(C)cc2NC(=O)CC(c2ccccc2)c2ccccc2)[nH]c1=O | -2.32% | -2.23% | -4.35%
CC(=O)Nc1cccc(Nc2nccc(Nc3ccc(Oc4ccccc4)cc3)n2)c1 | 1.64% | 2.76% | -0.82%
CS(=O)(=O)n1c(CN2CCN(c3ncc(C(F)(F)F)cc3Cl)CC2)nc2ccccc21 | 8.28% | 7.91% | 5%
